Measurements as given in PubChem BioAssay (NCI).
The panel holds about 83,000 compounds, 20% with a hit somewhere; the sample as a whole holds those more often.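 For each line, cells grew in 96-well plates with the test compound present at a single concentration for 48 hours.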 Active and inactive are the calls of the source. Rule for the calls: active = growth percent below 10; inactive = the rest.

Experiments:
Assay in all cases: NCI-60 one-dose screen, 48 h (100 = growth as untreated, 0 = no growth, -100 = all killed)
Conditions in all cases: 10 µM unless noted
HCT-15 colon = system: HCT-15 colon
HT29 colon = system: HT29 colon
SNB-75 CNS = system: SNB-75 CNS
SNB-19 CNS = system: SNB-19 CNS
U251 CNS = system: U251 CNS
PC-3 prostate = system: PC-3 prostate
SK-MEL-5 melanoma = system: SK-MEL-5 melanoma
UACC-62 melanoma = system: UACC-62 melanoma
LOX IMVI melanoma = system: LOX IMVI melanoma
SK-MEL-28 melanoma = system: SK-MEL-28 melanoma

Measured: growth

OCCn1cc(-c2nc(-c3c[nH]c4ncccc34)cs2)c2cc(F)ccc21
inactive: HCT-15 colon 41.6% | HT29 colon 46.8% | SNB-75 CNS 72.5% | SNB-19 CNS 79.5% | U251 CNS 62.9% | PC-3 prostate 48.7% | SK-MEL-5 melanoma 63% | UACC-62 melanoma 63.3% | LOX IMVI melanoma 65.5% | SK-MEL-28 melanoma 89.8%

COc1cc(OC)c(NC(=O)c2cc3ccccc3cc2O)cc1Cl
inactive: HCT-15 colon 48.5% | HT29 colon 101% | SNB-75 CNS 86.9% | SNB-19 CNS 51% | U251 CNS 17.7% | SK-MEL-5 melanoma 51.4% | LOX IMVI melanoma 24.2% | SK-MEL-28 melanoma 53.6%
active: PC-3 prostate -0.247% | UACC-62 melanoma 3.04%

COc1cc2c(c(OC)c1OC)CCC(c1cccc(C(=O)Nc3cccc(Cl)c3)c1)O2 (stereo not given)
inactive: HCT-15 colon 75.2% | HT29 colon 63.6% | SNB-75 CNS 63.7% | SNB-19 CNS 76.5% | U251 CNS 72.4% | PC-3 prostate 34% | SK-MEL-5 melanoma 63% | UACC-62 melanoma 53.4% | LOX IMVI melanoma 65.2% | SK-MEL-28 melanoma 78.1%

CCCCCCCCCCCCCCCCCCOc1ccccc1CC(=O)OCC[N+](C)(C)C
inactive: HCT-15 colon 57.5% | SNB-19 CNS 29.9% | SK-MEL-5 melanoma 25.3% | UACC-62 melanoma 18.6% | LOX IMVI melanoma 29.3% | SK-MEL-28 melanoma 64.8%
active: HT29 colon 8.73% | SNB-75 CNS -16.4% | U251 CNS -76.6% | PC-3 prostate 5.84%

CCCOC(=O)Nc1nc2ccc(SCC(C)C)cc2s1
inactive: HCT-15 colon 26.6% | HT29 colon 15.9% | SNB-75 CNS 28.6% | SNB-19 CNS 53.9% | U251 CNS 49.2% | PC-3 prostate 45.9% | SK-MEL-5 melanoma 27.6% | UACC-62 melanoma 18.9% | LOX IMVI melanoma 40.8% | SK-MEL-28 melanoma 64.9%

CCN1C(=S)N(c2ccccc2)C2NC(=S)N(/N=C/C=C/c3ccccc3OC)C21 (stereo not given)
inactive: HCT-15 colon 12.9% | SNB-19 CNS 31.3% | PC-3 prostate 30.1% | SK-MEL-5 melanoma 14.1% | UACC-62 melanoma 25.7% | LOX IMVI melanoma 15.4% | SK-MEL-28 melanoma 47.8%
active: HT29 colon 1.16% | SNB-75 CNS -1.02% | U251 CNS 3.1%

CCOC(=O)Cc1cnc(N/N=C(\C)c2cc3ccccc3o2)s1
inactive: HCT-15 colon 105% | HT29 colon 85.5% | SNB-75 CNS 105% | SNB-19 CNS 95% | U251 CNS 91.3% | PC-3 prostate 78% | SK-MEL-5 melanoma 99.3% | UACC-62 melanoma 86.3% | LOX IMVI melanoma 86% | SK-MEL-28 melanoma 110%

CC(C)C1=NOC(=O)C1=Cc1cn(-c2ccccc2)nc1-c1ccc(F)cc1
active: LOX IMVI melanoma 6.17%
inactive: HCT-15 colon 61.4% | HT29 colon 28.8% | SNB-75 CNS 70.6% | SNB-19 CNS 81.7% | U251 CNS 51.3% | PC-3 prostate 38.5% | SK-MEL-5 melanoma 78.9% | UACC-62 melanoma 75.5% | SK-MEL-28 melanoma 82.7%

COc1ccc(/C=C(\C#N)n2nnc3ccc(Cl)cc32)cc1
inactive: HCT-15 colon 38.9% | HT29 colon 26.3% | SNB-75 CNS 20.4% | SNB-19 CNS 55.2% | U251 CNS 61.7% | PC-3 prostate 63.7% | SK-MEL-5 melanoma 81.7% | UACC-62 melanoma 62.3% | LOX IMVI melanoma 56.9% | SK-MEL-28 melanoma 71.4%

Cc1ccc(/C=C2\COc3ccc(O)cc3C2=O)cc1
inactive: HCT-15 colon 70.8% | HT29 colon 57.7% | SNB-75 CNS 84.6% | SNB-19 CNS 87.5% | U251 CNS 69.9% | PC-3 prostate 86% | SK-MEL-5 melanoma 97.7% | UACC-62 melanoma 86.1% | LOX IMVI melanoma 57% | SK-MEL-28 melanoma 103%

CSc1nc(N)c(NS(=O)(=O)c2ccc(C(C)=O)cc2)c(=O)[nH]1
inactive: HCT-15 colon 98.4% | HT29 colon 103% | SNB-75 CNS 87.6% | SNB-19 CNS 107% | U251 CNS 112% | PC-3 prostate 102% | SK-MEL-5 melanoma 97.5% | UACC-62 melanoma 98.3% | LOX IMVI melanoma 101% | SK-MEL-28 melanoma 104%

O=S(=O)(NCCNc1nccc(-c2c(-c3ccc(F)c(O)c3)nc3sccn23)n1)c1ccc(O)cc1
active: SK-MEL-5 melanoma 5.55%
inactive: HCT-15 colon 33.1% | HT29 colon 17% | SNB-75 CNS 58.9% | SNB-19 CNS 56.3% | U251 CNS 56.8% | PC-3 prostate 22.4% | UACC-62 melanoma 17.4% | LOX IMVI melanoma 32.2% | SK-MEL-28 melanoma 55.2%

O=C1Nc2ccccc2/C1=C/c1nc2ccccc2c(=O)[nH]1
inactive: HCT-15 colon 72.6% | HT29 colon 105% | SNB-75 CNS 88.9% | SNB-19 CNS 95.5% | U251 CNS 96.3% | PC-3 prostate 77.7% | SK-MEL-5 melanoma 94.4% | UACC-62 melanoma 96.1% | LOX IMVI melanoma 82.1% | SK-MEL-28 melanoma 109%

CS(=O)(=O)c1ccc(-c2cnn3ccc(-c4cccc(S(=O)(=O)C5CC5)c4)nc23)cc1
inactive: HCT-15 colon 57% | HT29 colon 34% | SNB-75 CNS 14% | SNB-19 CNS 67.3% | U251 CNS 68.7% | PC-3 prostate 40.3% | SK-MEL-5 melanoma 63.2% | UACC-62 melanoma 53.3% | LOX IMVI melanoma 44.1% | SK-MEL-28 melanoma 69.7%

Cc1ccc(Nc2cc(N)nc(N)n2)cc1Cl
inactive: HCT-15 colon 97.1% | HT29 colon 98.2% | SNB-75 CNS 80.2% | SNB-19 CNS 104% | U251 CNS 97.3% | PC-3 prostate 94.2% | SK-MEL-5 melanoma 97.5% | UACC-62 melanoma 90.8% | LOX IMVI melanoma 97.3% | SK-MEL-28 melanoma 109%

C[PH+](c1nc2ccccc2nc1[PH+](C)C(C)(C)C)C(C)(C)C.C[PH+](c1nc2ccccc2nc1[PH+](C)C(C)(C)C)C(C)(C)C.[Au+].[Cl-] (stereo not given)
active: HCT-15 colon -80.9% | HT29 colon -100% | SNB-75 CNS -98.4% | SNB-19 CNS -100% | U251 CNS -86.8% | PC-3 prostate -83.9% | SK-MEL-5 melanoma -100% | UACC-62 melanoma -79.5% | LOX IMVI melanoma -85.5% | SK-MEL-28 melanoma -85%

CC1=NC2=Nn3c(c4cnn(-c5ccccc5)c4n/c3=N\N)NN2C(c2ccccc2)=C1
inactive: HCT-15 colon 99% | HT29 colon 98.6% | SNB-75 CNS 67% | SNB-19 CNS 98.4% | U251 CNS 99% | PC-3 prostate 90.5% | SK-MEL-5 melanoma 91% | UACC-62 melanoma 77.6% | LOX IMVI melanoma 92% | SK-MEL-28 melanoma 102%

Cn1ccnc1C(=O)/C=C/c1ccc(CC(=O)Nc2cc(C(F)(F)F)cc(C(F)(F)F)c2)cc1
inactive: HCT-15 colon 53% | HT29 colon 66.4% | SNB-75 CNS 58.3% | SNB-19 CNS 67.1% | U251 CNS 40.8% | PC-3 prostate 55.9% | SK-MEL-5 melanoma 76.5% | UACC-62 melanoma 67.5% | LOX IMVI melanoma 56.5% | SK-MEL-28 melanoma 91.2%

CSc1oc(C)nc1[P+](c1ccccc1)(c1ccccc1)c1ccccc1
inactive: HCT-15 colon 104% | HT29 colon 53.9% | SNB-75 CNS 75.9% | SNB-19 CNS 45% | U251 CNS 42.2% | PC-3 prostate 52.1% | UACC-62 melanoma 47.2% | LOX IMVI melanoma 28.7% | SK-MEL-28 melanoma 61.1%
active: SK-MEL-5 melanoma -9.07%

CCCCCCCCCCC(CN(CC)CC)C(O)c1ccccc1 (stereo not given)
active: HT29 colon -2.44% | SK-MEL-5 melanoma -93.8% | UACC-62 melanoma -44.3% | LOX IMVI melanoma -82% | SK-MEL-28 melanoma -61.6%
inactive: HCT-15 colon 13.5% | SNB-75 CNS 49.4% | SNB-19 CNS 51.5% | U251 CNS 12.9% | PC-3 prostate 25.9%

COc1cc2c(cc1OC)C(C)N(S(N)(=O)=O)CC2 (stereo not given)
inactive: HCT-15 colon 102% | HT29 colon 99.8% | SNB-75 CNS 87.6% | SNB-19 CNS 97.6% | U251 CNS 114% | PC-3 prostate 89% | SK-MEL-5 melanoma 105% | UACC-62 melanoma 95.4% | LOX IMVI melanoma 102% | SK-MEL-28 melanoma 106%

CN(C)CC(C)(C)C(=O)/C=C/c1ccccc1
active: HCT-15 colon -47.6% [25 µM] | HT29 colon -16.7% [25 µM] | SNB-75 CNS -13.7% [25 µM] | SNB-19 CNS -1% [25 µM] | U251 CNS -41.5% [25 µM] | PC-3 prostate -34.4% [25 µM] | SK-MEL-5 melanoma -86.8% [25 µM] | UACC-62 melanoma -73.6% [25 µM] | LOX IMVI melanoma -84.8% [25 µM] | SK-MEL-28 melanoma -61.6% [25 µM]

CCOC(=O)c1ccc(NC(=O)c2nc(-c3cc(OC)c(OC)c(OC)c3)n(-c3ccc(Cl)cc3)n2)cc1
inactive: HCT-15 colon 93.2% | HT29 colon 89.9% | SNB-75 CNS 81% | SNB-19 CNS 88.8% | U251 CNS 93.8% | PC-3 prostate 77.5% | SK-MEL-5 melanoma 63.6% | UACC-62 melanoma 77.7% | LOX IMVI melanoma 91.8% | SK-MEL-28 melanoma 95%

CNc1nnc2n(-c3ccccc3)c(=O)c3cnn(-c4ccccc4)c3n12
inactive: HCT-15 colon 76.2% | HT29 colon 51.3% | SNB-75 CNS 73.1% | SNB-19 CNS 110% | U251 CNS 71.4% | PC-3 prostate 62.7% | SK-MEL-5 melanoma 100% | UACC-62 melanoma 95.4% | LOX IMVI melanoma 82.6% | SK-MEL-28 melanoma 103%

CCOC(=O)c1cc2c(n1C)-c1nc(NC(C)=O)sc1CCC2
inactive: HCT-15 colon 88.3% | HT29 colon 88% | SNB-75 CNS 71.4% | SNB-19 CNS 83.6% | U251 CNS 78.2% | PC-3 prostate 51% | SK-MEL-5 melanoma 80.4% | UACC-62 melanoma 69.5% | LOX IMVI melanoma 79.6% | SK-MEL-28 melanoma 107%
